Only some compounds are listed: those with a hit (about 1.3% of all), similar ones and a draw of the others.
GALR2 antag: blocks the human galanin receptor 2; 140,000 compounds, 0.39% hits; GALR2-expressing cells, antagonist mode; O43603; inhibition, % at 4 µM; in the data active means inhibition above about 27%;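 further: cells stimulated with galanin 1-16 at roughly its EC80; 0% = agonist challenge control and 100% = basal control without agonist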
Target sequence (O43603 whole entry, looked up): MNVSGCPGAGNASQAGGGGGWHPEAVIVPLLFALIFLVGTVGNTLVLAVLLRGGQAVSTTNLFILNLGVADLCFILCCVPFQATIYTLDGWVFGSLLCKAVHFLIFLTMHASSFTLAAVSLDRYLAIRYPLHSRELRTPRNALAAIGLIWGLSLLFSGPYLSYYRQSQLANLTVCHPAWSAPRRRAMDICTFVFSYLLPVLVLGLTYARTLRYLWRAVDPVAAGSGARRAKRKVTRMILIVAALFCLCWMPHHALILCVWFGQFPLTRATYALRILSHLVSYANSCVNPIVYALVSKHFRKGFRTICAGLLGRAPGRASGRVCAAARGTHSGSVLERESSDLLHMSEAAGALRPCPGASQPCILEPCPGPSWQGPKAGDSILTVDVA
Phagocytosis inh: inhibitors of macrophage phagocytosis; J774A.1 macrophage IgG-bead phagocytosis, imaging; 110,000 compounds, 0.07% hits; AID 1029; inhibition, % at 5 µM;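 active means inhibition above the mean of the plate negative controls plus 5 SD, cut at about 13% in these data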;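 further: phagocytic index as fraction of beads internalized from green versus red external bead signal; plate controls were DMSO negative control for no effect and cytochalasin-D positive control for full effect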
S1P2 ag: S1P2 (human) receptor agonism. O95136. AID 729. activation, % at 4.5 µM. 97,000 compounds, 0.46% hits. S1P2-expressing cell line, agonist reporter read-out; in the data active means activation above about 16%;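 further: 0% = vehicle low control and 100% = maximal reference agonist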
GALR2 ag: agonists of human galanin receptor 2 (GALR2); O43603; GALR2-expressing cells, agonist activation read-out; activation, % (concentration not given with the values); 140,000 compounds, 0.48% hits; in the data active means activation above about 5%, passing the limit was not always enough;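 further: 0% = vehicle buffer wells and 100% = reference agonist at full effect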
S1P2 antag: S1P2 (human) receptor antagonism. O95136. cell-based S1P2 antagonist assay, inhibition at 5 uM. inhibition, % at 5 µM. 97,000 compounds, 0.21% hits. AID 736; in the data active means inhibition above about 45%;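 further: CRE beta-lactamase reporter cells expressing human S1P2 stimulated with S1P; 0% = agonist at EC80 alone and 100% = agonist plus reference antagonist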
GALR2 ag confirm: GALR2 (human) agonism confirmed. shares compounds with GALR2 ag. GALR2-expressing cells, agonist activation. activation, % at 5.6 µM. 460 compounds, 10% hits; in the data active means activation above about 8.4%;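 further: 0% = buffer-only vehicle wells and 100% = full reference agonist response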
BLA activ ctr: counter-screen for GALR2 agonists: beta-lactamase reporter activators. CHO NFAT-bla reporter, beta-lactamase FRET activation. shares compounds with GALR2 ag. activation, % at 5.6 µM. 460 compounds, 10% hits. AID 865;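 active means activation above the screen-wide mean activation plus 3 SD, cut at about 8% in these data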;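 further: 0% = DMSO with PBS wells and 100% = thapsigargin positive control wells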
An asterisk follows results filed as active; . = no result shown.

SMILES | GALR2 antag | Phagocytosis inh | S1P2 ag | GALR2 ag | S1P2 antag | GALR2 ag confirm | BLA activ ctr
Cc1cccc(C2=NN(c3ccc(Br)cc3)[C@@H](C(=O)N3CCOC3=O)[C@@H]2c2ccc(F)cc2)c1 | 7 | . | . | 9.8* | . | 5 | 8
O=C(CSc1nnc(-c2ccccc2)o1)NC1CCS(=O)(=O)C1 (configuration not stated) | -13 | -8 | . | -2 | . | . | .
COC(=O)c1cn(NC(=O)c2cccc(N(C)C)c2)c(=O)c2ccccc12 | -10 | 0 | -3 | -1 | 6 | . | .
COc1ccccc1N1CCN(C(CNS(=O)(=O)c2ccccc2)c2cccnc2)CC1 (configuration not stated) | -6 | -1 | -1 | 10 | -49 | 0 | -2
COC(=O)c1ccccc1NC(=O)CN1CCN(C23CC4CC(CC(C4)C2)C3)CC1 | 5 | -1 | . | -1 | . | . | .
O=C(Cn1c(COc2ccccc2)nc2ccccc21)Nc1cc(Cl)ccc1Cl | 1 | -11 | . | 10* | . | 4 | 5
COc1ccc(NC(=O)c2cccc(F)c2)cc1Cl | 7 | 0 | -3 | -1 | 5 | . | .
COC(=O)c1ccc(-n2nnnc2SC)cc1 | 12 | -1 | -5 | 15* | 9 | 0 | 2
Cc1ccc(S(=O)(=O)N2CCN(C(=O)COc3ccc(NC(=O)c4ccco4)cc3)CC2)cc1 | 4 | 1 | -4 | 13* | 3 | -1 | -2
CN(c1cccc(NC(=O)CN(c2cccc(Cl)c2)S(=O)(=O)c2ccc(Cl)cc2)c1)S(C)(=O)=O | -1 | -9 | . | -2 | . | . | .
CC(=O)CCn1c(=O)n(CCC(C)=O)c(=O)n(CCC(C)=O)c1=O | 0 | . | -14 | 36* | 5 | -1 | -3
Cc1nn(Cc2c(Cl)cccc2Cl)c(C)c1N | -9 | . | -3 | 0 | 16 | . | .
O=C(c1cc2ccccc2oc1=O)N(c1ccc(Cl)cc1)C1C=CS(=O)(=O)C1 (configuration not stated) | 18 | -5 | . | 1 | . | . | .
Cc1cc(Nc2ccc(Br)cc2F)n2nc(C)nc2n1 | 1 | . | . | -1 | . | . | .
Cn1nnnc1SCC(=O)NC(=O)Cc1ccccc1 | -8 | -1 | -2 | -1 | 13 | . | .
O=C(NC1CC1)c1ccc2c(c1)C1C3CCC(C3)C1C(c1ccccc1)N2 (configuration not stated) | -3 | -2 | . | -2 | . | . | .
Cc1ccc(C2CC(c3ccccc3)=NN2C(=O)CSc2nnc(-c3ccc(Cl)cc3)o2)o1 (configuration not stated) | -4 | 0 | -1 | -2 | 16 | . | .
Cc1cc(C)c(NC(=O)CCCC(=O)O)c(Cl)c1 | -2 | . | -2 | 13* | 9 | -1 | -2
COc1cccc(-c2nnc3sc(C4CCCCC4)nn23)c1 | -13 | 1 | -4 | 1 | -10 | . | .
CCCCn1c(SCC(=O)c2cc(OC)ccc2OC)nc2cc(S(N)(=O)=O)ccc21 | 6 | 0 | . | 68* | . | 1 | 0
NS(=O)(=O)c1ccc(CCNc2nc3c(-c4cccc(F)c4)nnn3c3ccccc23)cc1 | 18 | -4 | . | 11* | . | 3 | 2
CCN(CC)c1ccc(/C=N/NC(=O)Nc2nonc2N)cc1 | -26 | -2 | . | -1 | . | . | .
CCc1cccc(CC)c1NC(=O)COn1nnc2ccc(C(F)(F)F)cc21 | 4 | -14 | . | -2 | . | . | .
C[C@@H]1NC(=O)c2cc([N+](=O)[O-])cc(I)c2OCC[C@@H](C(=O)NC(CC(=O)O)C(N)=O)NC(=O)[C@H](CC(N)=O)NC1=O (some centres not stated) | 0 | . | . | -3 | . | . | .
CC1CCc2c(sc3ncnc(N4CCN(S(=O)(=O)c5cccc6nonc56)CC4)c23)C1 (configuration not stated) | -12 | . | -5 | -1 | -3 | . | .
SMILES | GALR2 antag | Phagocytosis inh | S1P2 ag | GALR2 ag | S1P2 antag | GALR2 ag confirm | BLA activ ctr
CCOc1ccc(Nc2nc(Cc3nnc(SCC(=O)c4ccc(C)c(C)c4)o3)cs2)cc1 | 5 | -1 | -4 | 19* | 5 | -1 | 0
CC(=O)c1cccc(NC(=O)c2ccc(Br)o2)c1 | 13 | 0 | . | -1 | . | . | .
C[N+]1=C(/C=C/Nc2ccccc2Cl)C(C)(C)c2ccccc21 | 4 | -14 | . | 0 | . | . | .
O=C(Nc1ccc(N2CCN(C(=O)c3ccccc3)CC2)c(Cl)c1)c1ccco1 | 12 | 0 | -4 | -2 | 16 | . | .
Cc1sc(N/N=C/c2cccs2)nc1-c1ccccc1 | 11 | -15 | . | -1 | . | . | .
COc1cc(SC#N)ccc1N=Cc1c(C)[nH]n(-c2ccc(C)c(C)c2)c1=O | 8 | -1 | . | 12* | . | 5 | 4
CCCCCCc1cc2cc(S(=O)(=O)c3ccc(F)cc3)c(=O)oc2cc1O | -3 | 0 | . | 14* | . | 16* | 41*
Cc1cccc2c1-c1sc(C(=O)Nc3nccs3)cc1CO2 | 5 | 0 | 24* | 89* | -12 | 11* | 24*
Cc1ccc(OCc2nnc(SCC(=O)Nc3nccs3)n2-c2ccccc2)cc1C | -9 | -2 | -2 | -1 | -16 | . | .
CCC1CCCCN1C(=S)Nc1ccc(OC(F)F)cc1 (configuration not stated) | 8 | . | . | -3 | . | . | .
O=C(N/N=C/c1cc(Cl)cc([N+](=O)[O-])c1O)NC12CC3CC(CC(C3)C1)C2 | 0 | -13 | . | 21* | . | -1 | -3
CCNC(=O)COC(=O)c1csc2c1CCCC2 | -9 | 0 | . | 0 | . | . | .
N#CC1=C(N)Oc2cc(O)ccc2C1c1ccccc1 (configuration not stated) | 0 | -1 | . | -1 | . | . | .
Clc1ncnc2scc(-c3ccc(Br)cc3)c12 | 21 | -12 | . | -1 | . | . | .
CCCCCCN1C(=O)C(O)=C(C(C)=O)C1c1ccc(Cl)cc1 (configuration not stated) | 5 | -2 | . | -3 | . | . | .
O=C(NCC1CCCO1)C(c1cccs1)N(C(=O)c1ccc(CN2CCOCC2)o1)c1ccc(Cl)cc1 (configuration not stated) | 4 | -6 | . | -2 | . | . | .
c1coc(CN(Cc2ccco2)c2ncnc3c2oc2ccccc23)c1 | 8 | . | -2 | 9 | -24 | 0 | -2
CCc1ccc(C(C)NC(=O)Cn2cnc3c(=O)n(C)c(=O)n(C)c32)cc1 (configuration not stated) | -5 | . | -7 | 0 | 1 | . | .
COCCCNC(=O)c1cn(CC(C)C)c(=O)c2c1c1ccccc1n2C | -5 | -1 | -5 | 20* | -5 | 0 | -3
CCn1cc(C2=NOC(C(=O)Nc3cc(C)nn3-c3ccccc3)C2)c(C)n1 (configuration not stated) | 14 | -1 | . | 11* | . | 0 | -2
O=S(=O)(c1cccc(C(F)(F)F)c1)N1CCN(c2ccccc2)CC1 | -9 | . | -3 | 12* | 1 | -1 | -3
COc1cc(OC)c(NS(=O)(=O)c2ccc(Cl)c(C(=O)OC(C)C(=O)N3CCCC3)c2)cc1Cl (configuration not stated) | 9 | -9 | . | 0 | . | . | .
O=C1Nc2cc(Cl)c(Cl)cc2N(O)N1c1ccc(Cl)c(Cl)c1 | 14 | . | 0 | -2 | -3 | . | .

Screening results deposited in PubChem by several laboratories.
